PubChem BioAssay AID624414 (National Center for Advancing Translational Sciences (NCATS), 2012)
The campaign covered roughly 410,000 compounds. About 480 (0.12%) were called active. This excerpt belongs to a sample that is enriched for actives. Unmarked numbers belong to inactive results. Cut-off read from the data, not from the text of the source: active = activation above about 50%; inconclusive = mostly about 30% to 49%; inactive = weaker than that.

Molecular target: Mucolipin-1 (Homo sapiens) (UniProt Q9GZU1)
Assay: qHTS for Agonists of the Human Mucolipin Transient Receptor Potential 1 (TRPML1); note: 0% is about no effect
Conditions: TRPML1-expressing cells, Ca2+ dye fluorescence, FDSS; stronger effect = higher value
Description: Mutations of human Mucolipin transient receptor potential 1 (TRPML1) cause type IV mucolipidosis (ML4), a devastating neurodegenerative disease in young children. […] Currently, there is no treatment for ML4. […] Under physiological conditions, TRPMLs regulate membrane trafficking by transducing information about PI(3,5)P2 levels into changes in juxtaorganellar Ca2+, thereby triggering membrane fusion/fission events in the late endocytic pathways (endolysosomal trafficking). In addition, TRPML1 mediates release of Fe2+ from late endosomes and lysosomes, which is essential for cellular iron metabolism. Thus, impaired ion (Ca2+ and Fe2+) homeostasis underlies lysosomal dysfunction and ML4 phenotypes. In ML4 cells, the problem is twofold. First, defective Ca2+-dependent membrane trafficking due to TRPML1-deficiency causes accumulation of lipids and other bio-materials in the lysosome. The second strike comes from the lysosomal iron overload (due to impairment of TRPML1's Fe2+ conductivity), which converts the accumulated materials into the nondegradable (resistant to lysosomal degradation) lipofuscin (also called aging pigment) in the lysosome. Lipofuscin accumulation dramatically compromises the functions of lysosomes.
Niemann-Pick type C (NPC) disease is another lysosome storage disease (LSD) with severe neurodegeneration during the childhood. Currently, there is no cure for NPC. […] Thus, TRPML1 is likely to be an essential regulator of lysosome ion homeostasis. We specifically hypothesize that stimulating TRPML1's Fe2+/Ca2+ channel activity in the lysosome using synthetic agonists can alleviate neurodegeneration associated with ML4 or NPC.
To this end, a high throughput screen was developed in a miniaturized format to screen against the Molecular Libraries Small Molecule Repository (MLSMR) to find small molecules that act either as inhibitors or agonist against the TRPML1 channel.
NIH Chemical Genomics Center [NCGC]
NIH Molecular Libraries Probe Centers Network [MLPCN]
Assay Submitter (PI): Haoxing Xu, University of Michigan Ann Arbor
TRPML1-DL cells are dissociated from flasks, counted and, brought up to a density of 500,000 cells per mL of media containing a 1X Tet inducer. Using a Multidrop Combi, 3uL of this cell solution is dispensed to each well of a 1536 TC treated, black, clear bottom hi base plate for a final cell density of 1,500 cells per well. The assay plates are incubated overnight (approximately 16 hours) at 37 degrees C and 5% CO2. Using a Multidrop Combi, 2uL of ABD Ca8 no wash dye plus quencher is added to each well. The assay plates incubate at room temperature in the dark for 45-90 minutes. The assay plate is read on the FDSS using the following protocol: 10 second baseline read, 23nL of compounds and controls are added using 1536 pintool, agonist read for 110 seconds, 1 uL EC80 addition (4uM final 54-4 diluted in media), antagonist read for 110 seconds.

Sequence of Mucolipin-1 (Homo sapiens) (Q9GZU1 whole entry, looked up): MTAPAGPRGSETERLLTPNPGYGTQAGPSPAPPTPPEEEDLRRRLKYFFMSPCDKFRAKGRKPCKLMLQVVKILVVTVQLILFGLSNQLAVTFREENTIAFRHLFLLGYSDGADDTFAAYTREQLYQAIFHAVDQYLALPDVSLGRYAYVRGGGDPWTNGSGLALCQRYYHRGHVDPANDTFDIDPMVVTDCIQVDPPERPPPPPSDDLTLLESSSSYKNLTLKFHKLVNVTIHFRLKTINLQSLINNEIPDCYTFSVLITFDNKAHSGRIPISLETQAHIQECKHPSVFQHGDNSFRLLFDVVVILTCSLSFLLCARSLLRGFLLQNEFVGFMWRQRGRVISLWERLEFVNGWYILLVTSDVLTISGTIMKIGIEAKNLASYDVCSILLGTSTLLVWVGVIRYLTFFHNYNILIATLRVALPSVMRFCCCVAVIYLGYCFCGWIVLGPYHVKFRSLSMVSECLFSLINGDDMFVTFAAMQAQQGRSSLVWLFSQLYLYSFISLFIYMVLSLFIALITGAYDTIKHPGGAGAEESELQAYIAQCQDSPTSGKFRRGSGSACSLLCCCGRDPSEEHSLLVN

| Structure (SMILES) | activation |
| --- | --- |
| Cc1cccc(CN2Cc3cccc4c3[C@H](C=CC4)CC2=S)c1 | -0.678% |
| C=C1C=C(C)n2ncc(C(=O)Nc3ccccc3O)c2N1 | -0.539% |
| CS(=O)c1ccc(/C=C2\C=Cc3ccccc32)cc1 (stereo not drawn) | -0.666% |
| CC(=O)N1CCN(CC(c2ccccc2)c2ccccc2)CC1 | -0.726% |
| COc1ccc(CN(Cc2ccccc2)C(=O)c2ccc(O)cc2)cc1COc1ccc(NC(C)=O)cc1 | 1.13% |
| COC(=O)C1=C(c2ccccc2)c2ccccc2S(=O)(=O)N1CC(=O)Nc1ccccc1C(F)(F)F | 1.11% |
| CC(C)(C)c1ccc(C(=O)C[n+]2cccc3cc(Cl)ccc32)cc1 | 0.444% |
| CCN(CC)CCCC(C)Nc1ccnc2cc(Cl)ccc12 (stereo not drawn) | 0.571% |
| COc1ccccc1C(c1nnnn1CC1CCCO1)N1CCN(c2ccccc2)CC1 (stereo not drawn) | 1.14% |
| CCC(=O)N1CCc2cc(Br)cc(S(=O)(=O)CCC(=O)NCCc3ccc(OC)c(OC)c3)c21 | -0.301% |
| COc1ccc(-c2nc(=N)sn2-c2ccccc2)cc1 | 12.5% |
| Nc1c(C(=O)c2cccs2)sc2nsc(SCCN3CCCCC3)c12 | 56.3% (active) |
| Cc1ccc(-c2nnc3ccc(SCC(N)=O)nn23)cc1 | -0.578% |
| CC(C)(C)C1CCC(NC(=O)c2cnn3c2NC(=C2CC2)C=C3C(F)F)CC1 (stereo not drawn) | -1.12% |
| C(=Nc1ccc(/C=C/c2ccnc3ccccc23)cc1)Nc1ccc(/C=C/c2ccnc3ccccc23)cc1 | 8.34% |
| O=C(C[n+]1ccncc1)c1ccc2c(c1)CCCC2 | -0.708% |
| CCN1CCN(c2ncc3c(n2)CC(c2ccccc2O)CC3=O)CC1 (stereo not drawn) | -0.182% |
| CC(C(=O)N1CCc2ccccc21)N(C)CC(=O)Nc1ccc(F)cc1 (stereo not drawn) | 51.7% (active) |
| Cc1[nH]c2ccccc2c1C(=O)C(=O)N(C)c1ccccc1 | -0.513% |
| O=C(Cc1ccc(Cl)cc1)Nc1ccc2nn(-c3ccc(Cl)cc3)nc2c1 | -0.688% |
| CCC(=O)Nc1ccc(C)cc1-c1nc2ccccc2n(Cc2ccccc2)c1=O | 0.405% |
| Nc1ccccc1N | -0.412% |
| CCCCC(CCCC)c1ccc(C=Nc2ccc(/C=C/c3ccnc4ccccc34)cc2)cc1 | 5.8% |
| CCOC(=O)c1c(NC(=O)c2ccc(S(=O)(=O)N3CCCC(C)C3)cc2)sc2c1CCN(C(C)C)C2 (stereo not drawn) | 0.257% |
| COc1cc2nc(N3CCCN(C)CC3)nc(NC3CC3)c2cc1OC | -0.539% |
| CN(C)c1cccc2ccccc12 | -0.266% |

| Structure (SMILES) | activation |
| --- | --- |
| CC(C)(C(=O)NO)c1ccccc1 | -0.108% |
| COc1ccc(CCNc2nc(-c3ccc(Cl)cc3)cc(C(F)(F)F)n2)cc1OC | -0.222% |
| Cc1cc2nc3c(=O)n(Cc4ccccc4)c(=O)[nH]c3nc2cc1N | 94.8% (active) |
| Cc1c(CCO)sc[n+]1CC(=O)c1ccc2ccccc2c1 | -0.38% |
| CN(N=O)c1ccc(C=C2c3ccccc3-c3ccccc32)cc1 | -0.127% |
| COc1cccc(C(=O)c2sc3nc(-c4ccccc4)cc(C(F)(F)F)c3c2N)c1 | 98.2% (active) |
| CCOc1ccccc1N(CC)C(=O)c1cc2ccc3cccnc3c2[nH]1 | 1.16% |
| O=C(Nc1ccc([N+](=O)[O-])cc1)c1cnn2c1NC(=C1CC1)C=C2C(F)F | -0.353% |
| CCOC(=O)N1CCC(NC(=O)c2cnn(-c3cccc(C)c3)c2C2CCN(C(=O)OC(C)(C)C)CC2)CC1 | 0.0606% |
| COc1cccc(-c2nnc3n(CCc4ccccc4)c(=O)c4ccccc4n23)c1O | 1.15% |
| CCOC1=C2CN(S(=O)(=O)c3ccc(C)cc3)[C@H](c3cccs3)C[C@H]2[C@H]2C(=O)N(c3ccccc3)C(=O)[C@H]2C1 | 64.2% (active) |
| Cc1ccc(CCNC(=O)Cn2c(-c3cccs3)cc3cc(F)ccc32)cc1 | -0.443% |
| Cc1cccc(-n2c(=O)c3c(c4cc(C)ccc4n3C)n(CC(=O)Nc3ccccc3Cl)c2=O)c1 | 1.58% |
| Cc1cccc(N2CCN(C(=O)CCn3c(=O)c4cccn4c4cccnc43)CC2C)c1 (stereo not drawn) | 0.62% |
| CSc1n[nH]c(-c2ccco2)n1 | -0.16% |
| O=S(=O)(Nc1cccc2cccnc12)c1cccc2cccnc12 | 0.864% |
| COC(=O)C1=C(C(=O)OC)[C@@H]2N(Cc3ccccc3)c3ccccc3[C@@]23C[C@@H](C(=O)OC)N(S(=O)(=O)c2ccc(C(F)(F)F)cc2)C3=N1 | -0.417% |
| OC(CBr)CN1CCCCC1 (stereo not drawn) | -0.38% |
| CCOC(=O)c1c(C)oc2ccc(N(C(=O)c3ccncc3)S(=O)(=O)c3ccc(CC)cc3)cc12 | 0.815% |
| O=C1c2ccccc2S(=O)(=O)c2cc(N3CCN(c4ccccn4)CC3)ccc21 | -0.448% |
| C(=Nc1ccc(/C=C/c2ccnc3ccccc23)cc1)c1cc2c3c(c1)CCCN3CCC2 | 1.62% |
| Cc1ccccc1NC(=O)Cn1c(=O)n(CC2CCC(C(=O)NCCc3ccccc3)CC2)c(=O)c2ccccc21 (stereo not drawn) | 0.124% |
| O=C1CCC[C@@H]2C[C@@]3(C[C@@H]4CCN1[C@H]24)Nc1ccccc1NC3=NCc1ccccc1 | 0.0295% |
| COCCn1c(N)c(NCc2ccccc2)c(=O)[nH]c1=O | 1.47% |
| COc1cc([N+](=O)[O-])ccc1NC(=S)N1CCN(c2ccccn2)CC1 | 0.452% |
| COc1ccc(C(=O)Nc2nonc2-c2ccc(OC)c(OC)c2)cc1Cl | 2.17% |

| Structure (SMILES) | activation |
| --- | --- |
| O=C(c1ccc2c(c1)N(Cc1ccccc1F)C(=O)c1ccccc1S2(=O)=O)N1CCOCC1 | -0.566% |
| CN(C(=O)CN(CCO)CC(=O)N(C)C(C)(C)Cc1ccccc1)C(C)(C)Cc1ccccc1 | 51.2% (active) |
| Cc1ccc(Cn2cnc3c(cnn3C(C)(C)C)c2=O)c(F)c1 | 1.07% |
| C[N+]1(CC(=O)c2cccs2)CCOCC1 | -0.317% |
| CN1CCN(/[N+]([O-])=N/Oc2ccc([N+](=O)[O-])cc2[N+](=O)[O-])CC1 | 1.19% |
| O=C(Nc1cccc2cccnc12)C(F)(F)F | 1.01% |
| O=C(CSc1ncc(-c2ccccc2)[nH]1)Nc1ccc(F)cc1F | 2.97% |
| COc1cc(NS(=O)(=O)c2cccs2)cc(OC)c1 | -1.48% |
| COc1ccc(/C=C(/NC(=O)c2ccc(C)cc2)c2nc3ccccc3[nH]2)cc1OC | 50.1% (active) |
| Oc1ccccc1CN1CCN(C(c2ccccc2)c2ccccc2)CC1 | 84.3% (active) |
| C/C=C/NNC(=O)Cc1ccc(OC)cc1 | -0.93% |
| Oc1ccc(Cl)cc1C1C=C(c2ccc3c(c2)OCO3)NC(c2c(F)cccc2Cl)N1 (stereo not drawn) | 0.805% |
| Cc1ccc(CNC(=O)c2ccccc2CCc2ccccc2)cc1 | 0.628% |
| COc1ccc(/C=C/c2ccnc3ccccc23)cc1OC | -0.507% |
| Cc1cccc(NC(=O)COC(=O)c2ccccc2OCc2cccc(Br)c2)c1 | -0.0809% |
| Nc1nc(N)c(N=O)c(N)n1 | -0.147% |
| CC(OC(=O)Cc1ccc(F)cc1)C(=O)N1CCc2ccccc21 (stereo not drawn) | 1.15% |
| CN(C)c1ccc(C=Nc2ccc(/C=C/c3ccnc4ccccc34)cc2)cc1 | 1.17% |
| CCOc1ccc(NC(=O)c2cnn(-c3ccccc3)c2-n2cccc2)cc1 | -0.36% |
| OCCNc1ncnc2oc(-c3ccco3)c(-c3ccco3)c12 | 0.995% |
| Cc1csc(NCC(=O)c2c[nH]c3ccccc23)n1 | -0.545% |
| COc1ccccc1CNc1nccn(-c2ccc(F)cc2)c1=O | 0.564% |
| O=[N+]([O-])c1ccc(/C=C/c2ccc3cccnc3c2)cc1 | -0.507% |
| CCCCCCCNc1ccc(/C=C/c2ccnc3ccccc23)cc1 | 6.43% |
| Cc1nn(C)cc1N1C(=O)c2cccc3c(N)ccc(c23)C1=O | 66.8% (active) |
| C=COC(=O)N1CCN(/[N+]([O-])=N/Oc2ccc([N+](=O)[O-])cc2[N+](=O)[O-])CC1 | 1.19% |
